High-throughput results deposited in PubChem BioAssay by several laboratories.
Most compounds without a hit are left out; they make up all but 1.4% or so of the library.
GALR2 agonist: GALR2 receptor agonists, primary screen, cell-based | AID 803, 2007 | 140,000 compounds, 0.48% hits | GALR2-expressing cells, agonist activation read-out | activation, % (test concentration not listed) | Galanin receptor type 2 (Homo sapiens), O43603; in the data active means activation above about 5%, passing the limit was not always enough;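 further: 0% = vehicle buffer wells and 100% = reference agonist at full effect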
Mac1 fbg enh: enhancers of CD11b/CD18 adhesion to fibrinogen, primary screen, K562 cells, luminescence; Integrin beta-2 (Homo sapiens) + Integrin alpha-M (Homo sapiens), P05107+P11215; 93,000 compounds, 0.07% hits; activation, % at 10 µM; AID 1499, 2009; ATPlite luminescence;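 active means 10 µM primary screen giving 50% or more activity, confirmed by 40% or more on retest at that dose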
Target sequence (P05107 whole entry, looked up, other chains not shown): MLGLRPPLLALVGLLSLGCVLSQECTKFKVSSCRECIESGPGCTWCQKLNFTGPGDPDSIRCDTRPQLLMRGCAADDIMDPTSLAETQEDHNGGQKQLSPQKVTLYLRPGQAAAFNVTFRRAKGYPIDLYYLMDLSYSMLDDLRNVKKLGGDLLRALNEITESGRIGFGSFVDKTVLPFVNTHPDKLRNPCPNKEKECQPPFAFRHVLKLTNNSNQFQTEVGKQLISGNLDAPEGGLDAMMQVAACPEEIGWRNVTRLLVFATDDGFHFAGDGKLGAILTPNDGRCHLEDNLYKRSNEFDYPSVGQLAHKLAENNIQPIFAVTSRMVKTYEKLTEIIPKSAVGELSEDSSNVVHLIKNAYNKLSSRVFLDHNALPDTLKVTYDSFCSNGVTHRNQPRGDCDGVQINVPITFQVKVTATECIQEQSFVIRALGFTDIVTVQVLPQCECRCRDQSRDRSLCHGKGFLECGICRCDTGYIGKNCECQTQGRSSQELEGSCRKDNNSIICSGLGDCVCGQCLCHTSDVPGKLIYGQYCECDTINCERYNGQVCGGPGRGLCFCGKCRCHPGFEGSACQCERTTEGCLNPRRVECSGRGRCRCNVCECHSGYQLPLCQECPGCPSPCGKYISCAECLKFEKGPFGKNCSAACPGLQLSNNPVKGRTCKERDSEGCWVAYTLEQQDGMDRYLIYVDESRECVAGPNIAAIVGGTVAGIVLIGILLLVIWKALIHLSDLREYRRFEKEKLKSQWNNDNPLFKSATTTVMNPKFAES
S1P2 agonist: S1P2 receptor agonists, primary screen, cell-based; S1P2-expressing cell line, agonist reporter read-out; activation, % at 4.5 µM; 97,000 compounds, 0.46% hits; AID 729, 2007; in the data active means activation above about 16%;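 further: 0% = vehicle low control and 100% = maximal reference agonist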
S1P2 blocker: human S1P2 receptor antagonists, primary screen, cell-based | 97,000 compounds, 0.21% hits | inhibition, % at 5 µM | Sphingosine 1-phosphate receptor 2 (Homo sapiens), O95136 | AID 736, 2007 | cell-based S1P2 antagonist assay, inhibition at 5 uM; in the data active means inhibition above about 45%;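 further: CRE beta-lactamase reporter cells expressing human S1P2 stimulated with S1P; 0% = agonist at EC80 alone and 100% = agonist plus reference antagonist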
GALR2 antag: GALR2 antagonists in receptor-expressing cells, primary screen; 140,000 compounds, 0.39% hits; antagonist mode; Galanin receptor type 2 (Homo sapiens), O43603; inhibition, % at 4 µM; in the data active means inhibition above about 27%;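 further: cells stimulated with galanin 1-16 at roughly its EC80; 0% = agonist challenge control and 100% = basal control without agonist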
CD11b adhes inh: inhibitors of CD11b/CD18 adhesion to fibrinogen, primary screen, K562 cells, luminescence. ATPlite luminescence; Mn2+ added to activate the integrin. AID 1497, 2009. 93,000 compounds, 0.54% hits. Integrin beta-2 (Homo sapiens) + Integrin alpha-M (Homo sapiens), P05107+P11215. inhibition, % at 10 µM;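 active means primary inhibition of 50% or more at 10 µM, then 40% or more on retest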
Numbers without * were called inactive.

What do the screens show for `Cc1ccc(-n2ncc3c(N4CCN(c5ccccc5)CC4)ncnc32)c(C)c1`?
GALR2 agonist: 0; Mac1 fbg enh: 1; S1P2 agonist: -4; S1P2 blocker: 60*; GALR2 antag: 8; CD11b adhes inh: 15

Results for CN1C(=O)CSc2ccc(NC(=O)Nc3ccccn3)cc21 ?
GALR2 agonist: 0; Mac1 fbg enh: 9; S1P2 agonist: -12; S1P2 blocker: 51*; GALR2 antag: -12; CD11b adhes inh: -19

How did Nn1c(CSc2nc3ccccc3o2)nnc1CSc1nc2ccccc2o1 do in these assays?
GALR2 agonist: -1; Mac1 fbg enh: 4; S1P2 agonist: -3; S1P2 blocker: 0; GALR2 antag: -9; CD11b adhes inh: -24

Results for O=C(Nc1ccc(S(=O)(=O)N2CCCC2)cc1)c1ccc(CN2CCc3ccccc3C2)cc1 ?
GALR2 agonist: -1; Mac1 fbg enh: -11; GALR2 antag: 7; CD11b adhes inh: 107

What do the screens show for `CCCC1=NN2C(=N)/C(=C\c3ccc(SCc4ccco4)o3)C(=O)N=C2S1`?
GALR2 agonist: -1; Mac1 fbg enh: 4; S1P2 agonist: -5; S1P2 blocker: -21; GALR2 antag: -9; CD11b adhes inh: 64*

How did COC(=O)Oc1ccc(/C=N/NC(=O)CSCc2ccccc2Br)cc1OC do in these assays?
GALR2 agonist: 0; Mac1 fbg enh: -6; S1P2 agonist: -3; S1P2 blocker: 39; GALR2 antag: 16; CD11b adhes inh: 54*

How did COc1ccc(CCn2c(N)c(C(=O)NCc3ccco3)c3nc4ccccc4nc32)cc1 do in these assays?
GALR2 agonist: 1; GALR2 antag: 4

Results for Cc1ccccc1/C(N)=N/OC(=O)N1c2ccccc2Sc2ccccc21 ?
GALR2 agonist: -1; S1P2 agonist: -8; S1P2 blocker: 16; GALR2 antag: 12

How did Cc1ccccc1NS(=O)(=O)c1cc(C(=O)Nc2cccc(N(C)S(C)(=O)=O)c2)ccc1C do in these assays?
GALR2 agonist: -2; Mac1 fbg enh: 2; S1P2 agonist: -4; S1P2 blocker: 14; GALR2 antag: 4; CD11b adhes inh: -2

How did Cc1n[nH]c(C)c1N1C(=O)c2cccc3cc(Br)cc(c23)C1=O do in these assays?
GALR2 agonist: -1; Mac1 fbg enh: 0; S1P2 agonist: -5; S1P2 blocker: -10; GALR2 antag: -5; CD11b adhes inh: -14

What do the screens show for `O=C(NC(=S)Nc1ccc(Oc2ccccc2)cc1)c1ccc(Cl)cc1`?
GALR2 agonist: -3; Mac1 fbg enh: -9; S1P2 agonist: -5; S1P2 blocker: -7; GALR2 antag: -1; CD11b adhes inh: 78*

Results for COc1ccc(-c2noc(CCC(=O)NCCCN3CCC(Cc4ccccc4)CC3)n2)cc1 ?
GALR2 agonist: 0; Mac1 fbg enh: -4; S1P2 agonist: -6; S1P2 blocker: 40; GALR2 antag: 7; CD11b adhes inh: 61*

What do the screens show for `Cc1cc(C)n2cc(CSc3nc4cc(Cl)ccc4o3)nc2n1`?
GALR2 agonist: -1; Mac1 fbg enh: -2; S1P2 agonist: 17*; S1P2 blocker: -11; GALR2 antag: -3; CD11b adhes inh: 14

Results for O=C(Nc1nnc(COc2ccc(Cl)cc2)s1)c1cccs1 ?
GALR2 agonist: -2; Mac1 fbg enh: 2; S1P2 agonist: 1; S1P2 blocker: -12; GALR2 antag: -4; CD11b adhes inh: -7

Results for COc1cc2c(cc1OC)-c1cc(OCc3ccccc3Cl)nc(=O)n1CC2 ?
GALR2 agonist: 1; Mac1 fbg enh: -4; S1P2 agonist: 29*; S1P2 blocker: -51; GALR2 antag: -1; CD11b adhes inh: 4

How did CCOC(=O)C1=C(CC)Nc2ccccc2N=C1NC(=O)Nc1ccc(Cl)c(Cl)c1 do in these assays?
GALR2 agonist: 2; Mac1 fbg enh: -13; S1P2 agonist: 3; S1P2 blocker: 1; GALR2 antag: 1; CD11b adhes inh: 90*

How did COC(=O)C1CCN(C(=O)COC(=O)CC(NC(C)=O)c2ccccc2)CC1 (stereo not drawn) do in these assays?
GALR2 agonist: -1; Mac1 fbg enh: 0; S1P2 agonist: -1; S1P2 blocker: -4; GALR2 antag: 1; CD11b adhes inh: -9

Results for CS(=O)(=O)c1nc(-c2ccc(Br)cc2)cc(-c2ccccc2)c1C#N ?
GALR2 agonist: -3; Mac1 fbg enh: -7; S1P2 agonist: 19*; S1P2 blocker: 2; GALR2 antag: 0; CD11b adhes inh: -10
